Our source for the AC50 and outcome values is PubChem BioAssay (EPA / NIEHS).

Several values for one entry are separate records, joined by “and”; a condition that tells them apart may be missing. Identical values can stand only once. Inconclusive results are not listed. Activity calls are given as the source filed them. How the source made its calls: active means hit-call score of the fitted dose curve at least 0.9, where 1 is the maximum; inconclusive means response in the unintended direction; inactive means score below 0.9.

Assay [1] concerns the target human Sirtuin 2 (SIRT2), SIRT2 (gene 22933) (UniProt Q8IXJ6). The assay is described as follows: NVS_ENZ_hSIRT2: NovaScreen (NVS) Enzymatic Assay for human Sirtuin 2 (SIRT2) (AID 2283217). Put shortly: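 Single-point duplicate screen at 25 uM, then concentration-response (max 50 uM) for chemicals passing threshold. Enzyme activity of recombinant human SIRT2 measured after 1 hr by fluorescence with mobility-shift separation of product; DMSO baseline.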

For assay [2], the target named is human Protein Tyrosine Phosphatase Non-receptor Type 2 (PTPN2), PTPN2 (gene 5771) (UniProt P17706). The assay can be described thus: NVS_ENZ_hPTPN2: NovaScreen (NVS) Enzymatic Assay for human Protein Tyrosine Phosphatase Non-receptor Type 2 (PTPN2) (AID 2283207). In a few lines:
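Activity measured as fluorescence after mobility-shift separation of substrate and product, 1 h after compound. Duplicate single-point 25 uM primary testing, concentration series for actives; inhibition scored as signal loss relative to DMSO baseline.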

In assay [3] the target is human Raf-1 Proto-Oncogene, serine/threonine Kinase (RAF1), RAF1 (gene 5894) (UniProt P04049). The assay can be described thus: NVS_ENZ_hRAF1: NovaScreen (NVS) Enzymatic Assay for human Raf-1 Proto-Oncogene, serine/threonine Kinase (RAF1) (AID 2283216). Put shortly: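 Single-point screening at 25 uM (duplicate), followed by singleton concentration-response to 50 uM maximum for chemicals exceeding threshold. Enzyme activity from fluorescent substrate-product mobility-shift separation after 1 h, relative to DMSO.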

Another assay deals with PPP2CA (gene 5515) (UniProt P67775). The assay can be described thus: NVS_ENZ_hPPP2CA: NovaScreen (NVS) Enzymatic Assay for human Protein Phosphatase 2 Aatalytic subunit Alpha (PPP2CA) (AID 2283199). Put shortly:
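Cell-free phosphatase activity: fluorescent substrate turnover by recombinant human enzyme, resolved by mobility shift at 1.33 h. Compounds passing the 25 uM duplicate primary screen were rerun in singleton series with a 50 uM top concentration.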

Assay [4] addresses human Phosphatase and Tensin Homolog (PTEN), PTEN (gene 5728) (UniProt P60484). The assay can be described thus: NVS_ENZ_hPTEN: NovaScreen (NVS) Enzymatic Assay for human Phosphatase and Tensin Homolog (PTEN) (AID 2283203). In a few lines: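 Loss of fluorescent product signal after mobility-shift separation reports PTEN activity, recombinant human enzyme, 1 h after compound addition. Single 25 uM duplicate screen, then concentration-response on actives; DMSO baseline.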

Assay [5] concerns the target Tyrosine-protein phosphatase non-receptor type 12 (Homo sapiens) (UniProt Q05209). The assay is described as follows: NVS_ENZ_hPTPN12: NovaScreen (NVS) Enzymatic Assay for human Protein Tyrosine Phosphatase Non-receptor Type 12 (PTPN12) (AID 2283204). In a few lines: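 Single-concentration duplicates (25 uM) preceded singleton concentration-response up to 50 uM for chemicals passing threshold. Cell-free recombinant PTPN12 activity was read 1.33 h after dosing via fluorescence after mobility-shift separation; loss of signal versus DMSO.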

For assay [6], the target named is Tyrosine-protein phosphatase non-receptor type 13 (Homo sapiens) (UniProt Q12923). The assay is described as follows: NVS_ENZ_hPTPN13: NovaScreen (NVS) Enzymatic Assay for human Protein Tyrosine Phosphatase Non-receptor Type 13 (PTPN13) (AID 2283205). In a few lines:
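Screened first at a single 25 uM in duplicate; compounds passing the threshold (e.g. 30% inhibition) were rerun in concentration series, top 50 uM. Recombinant enzyme, fluorescent substrate, mobility-shift separation, 0.5 h read. Data fitted as inhibition relative to DMSO.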

For assay [7], the target named is human Protein Tyrosine Phosphatase Non-receptor Type 9 (PTPN9), PTPN9 (gene 5780) (UniProt P43378). The assay is described as follows: NVS_ENZ_hPTPN9: NovaScreen (NVS) Enzymatic Assay for human Protein Tyrosine Phosphatase Non-receptor Type 9 (PTPN9) (AID 2283209). Put shortly: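 Sf9-expressed enzyme in a cell-free assay, fluorescence read 1.33 h after dosing with mobility-shift separation of substrate and product. Tested at 25 uM in duplicate, then up to 50 uM; signal loss versus DMSO.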

Assay [8] deals with human Protein Tyrosine Phosphatase Non-receptor Type 6 (PTPN6), PTPN6 (gene 5777) (UniProt P29350). The assay can be described thus: NVS_ENZ_hPTPN6: NovaScreen (NVS) Enzymatic Assay for human Protein Tyrosine Phosphatase Non-receptor Type 6 (PTPN6) (AID 2283210). In a few lines:
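Recombinant human PTPN6 from SF9 cells, enzyme activity followed by fluorescence after mobility-shift separation of substrate and product at 1.33 h. Chemicals first tested at a single 25 uM in duplicate, then confirmed across concentration series; loss of signal relative to DMSO.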

The target of assay [9] is human Protein Tyrosine Phosphatase Non-receptor Type 4 (PTPN4), PTPN4 (gene 5775) (UniProt P29074). The assay is described as follows: NVS_ENZ_hPTPN4: NovaScreen (NVS) Enzymatic Assay for human Protein Tyrosine Phosphatase Non-receptor Type 4 (PTPN4) (AID 2283208). Put shortly: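 Screened in duplicate at 25 uM, with hits then titrated to a top concentration of 50 uM. Recombinant Sf9-derived PTPN4 turnover was read by fluorescence with electrophoretic separation, 1.33 h after compound addition. DMSO served as baseline.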

Assay [10] deals with human Protein Tyrosine Phosphatase Receptor Type M (PTPRM), PTPRM (gene 5797) (UniProt P28827). The assay can be described thus: NVS_ENZ_hPTPRM: NovaScreen (NVS) Enzymatic Assay for human Protein Tyrosine Phosphatase Receptor Type M (PTPRM) (AID 2283215). In a few lines: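 Read-out is fluorescence after electrophoretic separation of substrate and product, taken 1.33 h post-dosing with recombinant enzyme. Compounds screened at 25 uM in duplicate, then concentration series for actives; activity as signal loss relative to DMSO.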

The target of assay [11] is Serine/threonine-protein phosphatase PP1-alpha catalytic subunit (Homo sapiens) (UniProt P62136). The assay can be described thus: NVS_ENZ_hPPP1CA: NovaScreen (NVS) Enzymatic Assay for human Protein Phosphatase 1 Aatalytic subunit Alpha (PPP1CA) (AID 2283200). Put shortly: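 Chemicals were first screened in duplicate at 25 uM, and those passing threshold (e.g. 30% inhibition) were run as concentration series to 50 uM. Cell-free recombinant protein, 1.33 h read, fluorescent substrate/product mobility-shift detection, normalised to DMSO.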

Assay [12] has as its target human Protein Tyrosine Phosphatase Non-receptor Type 1 (PTPN1), PTPN1 (gene 5770) (UniProt P18031). The assay can be described thus: NVS_ENZ_hPTPN1: NovaScreen (NVS) Enzymatic Assay for human Protein Tyrosine Phosphatase Non-receptor Type 1 (PTPN1) (AID 2283201). In a few lines:
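Chemicals were first tested in duplicate at 25 uM, and those passing threshold went on to singleton concentration series topping at 50 uM. Recombinant enzyme, specific substrate, product separated by mobility shift, fluorescence read at 1.33 h; activity loss relative to DMSO.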

The target in assay [13] is Tyrosine-protein phosphatase non-receptor type 11 (Homo sapiens) (UniProt Q06124). The assay can be described thus: NVS_ENZ_hPTPN11: NovaScreen (NVS) Enzymatic Assay for human Protein Tyrosine Phosphatase Non-receptor Type 11 (PTPN11) (AID 2283202). In a few lines:
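Compounds first tested in duplicate at 25 uM; those reaching ~30% inhibition rerun in singleton concentration-response, top 50 uM. Phosphatase activity measured after 0.5 h by fluorescence with mobility-shift separation, relative to DMSO.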

The target of assay [14] is human Protein Tyrosine Phosphatase Receptor Type B (PTPRB), PTPRB (gene 5787) (UniProt P23467). The assay is described as follows: NVS_ENZ_hPTPRB: NovaScreen (NVS) Enzymatic Assay for human Protein Tyrosine Phosphatase Receptor Type B (PTPRB) (AID 2283211). Put shortly: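 Recombinant human PTPRB with a fluorescent substrate, product separated by electrophoretic mobility shift; read 1 h after dosing. Primary screen in duplicate at 25 uM; actives then retested in concentration series; loss of signal versus DMSO.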

The target of assay [15] is human Protein Tyrosine Phosphatase Receptor Type F (PTPRF), PTPRF (gene 5792) (UniProt P10586). The assay is described as follows: NVS_ENZ_hPTPRF: NovaScreen (NVS) Enzymatic Assay for human Protein Tyrosine Phosphatase Receptor Type F (PTPRF) (AID 2283213). Put shortly:
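Cell-free fluorescence enzyme assay with recombinant protein and substrate; product separated by electrophoretic mobility shift. Read 1 h after dosing, single 25 uM duplicate screen, then concentration-response up to 50 uM; loss of signal vs DMSO.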

Sequence of human Protein Tyrosine Phosphatase Non-receptor Type 9 (PTPN9), PTPN9 (gene 5780) (P43378 whole entry, looked up): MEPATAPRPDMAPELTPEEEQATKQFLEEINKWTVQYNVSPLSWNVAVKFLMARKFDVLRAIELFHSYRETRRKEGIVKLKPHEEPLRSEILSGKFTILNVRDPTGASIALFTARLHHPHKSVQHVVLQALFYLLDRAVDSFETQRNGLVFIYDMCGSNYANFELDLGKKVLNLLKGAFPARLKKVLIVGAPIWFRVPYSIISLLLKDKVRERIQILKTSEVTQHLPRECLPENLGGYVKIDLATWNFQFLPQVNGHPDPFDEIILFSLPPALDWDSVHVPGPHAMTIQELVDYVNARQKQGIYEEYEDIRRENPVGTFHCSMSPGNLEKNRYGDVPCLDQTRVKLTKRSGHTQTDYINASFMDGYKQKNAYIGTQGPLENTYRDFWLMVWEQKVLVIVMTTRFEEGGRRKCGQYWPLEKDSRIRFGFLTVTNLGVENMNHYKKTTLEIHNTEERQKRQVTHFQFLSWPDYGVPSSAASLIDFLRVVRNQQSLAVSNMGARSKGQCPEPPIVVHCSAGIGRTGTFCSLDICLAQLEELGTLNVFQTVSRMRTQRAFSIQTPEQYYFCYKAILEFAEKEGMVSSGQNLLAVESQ
Sequence of human Raf-1 Proto-Oncogene, serine/threonine Kinase (RAF1), RAF1 (gene 5894) (P04049 whole entry, looked up): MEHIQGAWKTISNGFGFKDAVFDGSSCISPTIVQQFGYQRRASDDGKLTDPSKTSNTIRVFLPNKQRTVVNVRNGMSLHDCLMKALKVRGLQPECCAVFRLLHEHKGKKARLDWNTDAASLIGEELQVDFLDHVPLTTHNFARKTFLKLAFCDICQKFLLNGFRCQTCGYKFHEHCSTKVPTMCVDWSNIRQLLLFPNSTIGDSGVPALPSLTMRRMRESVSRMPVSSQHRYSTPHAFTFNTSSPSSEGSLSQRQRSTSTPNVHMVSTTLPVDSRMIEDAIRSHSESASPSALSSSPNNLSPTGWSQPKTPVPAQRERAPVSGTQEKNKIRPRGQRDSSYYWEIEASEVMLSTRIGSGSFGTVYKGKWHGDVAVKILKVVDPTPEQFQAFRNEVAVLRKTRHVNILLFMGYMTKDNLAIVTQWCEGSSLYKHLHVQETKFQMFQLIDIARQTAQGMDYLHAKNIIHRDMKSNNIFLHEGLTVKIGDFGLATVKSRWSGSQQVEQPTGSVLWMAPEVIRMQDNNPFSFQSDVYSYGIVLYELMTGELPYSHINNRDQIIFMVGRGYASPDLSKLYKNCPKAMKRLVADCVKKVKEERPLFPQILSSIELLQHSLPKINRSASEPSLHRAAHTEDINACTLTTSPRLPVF
Sequence of Serine/threonine-protein phosphatase PP1-alpha catalytic subunit (Homo sapiens) (P62136 whole entry, looked up): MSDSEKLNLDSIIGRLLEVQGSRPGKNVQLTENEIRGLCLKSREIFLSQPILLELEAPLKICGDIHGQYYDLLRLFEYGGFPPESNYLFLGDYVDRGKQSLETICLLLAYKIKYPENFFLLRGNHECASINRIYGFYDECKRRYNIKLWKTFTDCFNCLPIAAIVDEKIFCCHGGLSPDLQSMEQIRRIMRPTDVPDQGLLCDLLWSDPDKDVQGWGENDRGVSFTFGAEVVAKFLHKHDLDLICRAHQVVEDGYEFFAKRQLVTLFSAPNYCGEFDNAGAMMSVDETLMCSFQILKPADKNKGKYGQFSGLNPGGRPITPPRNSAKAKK
Sequence of human Sirtuin 2 (SIRT2), SIRT2 (gene 22933) (Q8IXJ6 whole entry, looked up): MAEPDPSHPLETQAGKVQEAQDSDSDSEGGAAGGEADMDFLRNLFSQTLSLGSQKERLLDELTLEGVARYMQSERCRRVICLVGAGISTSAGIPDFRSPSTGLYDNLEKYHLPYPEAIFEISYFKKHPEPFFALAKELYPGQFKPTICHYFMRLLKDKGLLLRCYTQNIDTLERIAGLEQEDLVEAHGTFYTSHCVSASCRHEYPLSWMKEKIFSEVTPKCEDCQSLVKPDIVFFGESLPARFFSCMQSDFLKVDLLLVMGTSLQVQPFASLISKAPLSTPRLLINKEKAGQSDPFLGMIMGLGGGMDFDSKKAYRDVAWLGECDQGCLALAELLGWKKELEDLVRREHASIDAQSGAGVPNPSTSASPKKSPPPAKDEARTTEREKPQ
Sequence of Tyrosine-protein phosphatase non-receptor type 13 (Homo sapiens) (Q12923 whole entry, looked up): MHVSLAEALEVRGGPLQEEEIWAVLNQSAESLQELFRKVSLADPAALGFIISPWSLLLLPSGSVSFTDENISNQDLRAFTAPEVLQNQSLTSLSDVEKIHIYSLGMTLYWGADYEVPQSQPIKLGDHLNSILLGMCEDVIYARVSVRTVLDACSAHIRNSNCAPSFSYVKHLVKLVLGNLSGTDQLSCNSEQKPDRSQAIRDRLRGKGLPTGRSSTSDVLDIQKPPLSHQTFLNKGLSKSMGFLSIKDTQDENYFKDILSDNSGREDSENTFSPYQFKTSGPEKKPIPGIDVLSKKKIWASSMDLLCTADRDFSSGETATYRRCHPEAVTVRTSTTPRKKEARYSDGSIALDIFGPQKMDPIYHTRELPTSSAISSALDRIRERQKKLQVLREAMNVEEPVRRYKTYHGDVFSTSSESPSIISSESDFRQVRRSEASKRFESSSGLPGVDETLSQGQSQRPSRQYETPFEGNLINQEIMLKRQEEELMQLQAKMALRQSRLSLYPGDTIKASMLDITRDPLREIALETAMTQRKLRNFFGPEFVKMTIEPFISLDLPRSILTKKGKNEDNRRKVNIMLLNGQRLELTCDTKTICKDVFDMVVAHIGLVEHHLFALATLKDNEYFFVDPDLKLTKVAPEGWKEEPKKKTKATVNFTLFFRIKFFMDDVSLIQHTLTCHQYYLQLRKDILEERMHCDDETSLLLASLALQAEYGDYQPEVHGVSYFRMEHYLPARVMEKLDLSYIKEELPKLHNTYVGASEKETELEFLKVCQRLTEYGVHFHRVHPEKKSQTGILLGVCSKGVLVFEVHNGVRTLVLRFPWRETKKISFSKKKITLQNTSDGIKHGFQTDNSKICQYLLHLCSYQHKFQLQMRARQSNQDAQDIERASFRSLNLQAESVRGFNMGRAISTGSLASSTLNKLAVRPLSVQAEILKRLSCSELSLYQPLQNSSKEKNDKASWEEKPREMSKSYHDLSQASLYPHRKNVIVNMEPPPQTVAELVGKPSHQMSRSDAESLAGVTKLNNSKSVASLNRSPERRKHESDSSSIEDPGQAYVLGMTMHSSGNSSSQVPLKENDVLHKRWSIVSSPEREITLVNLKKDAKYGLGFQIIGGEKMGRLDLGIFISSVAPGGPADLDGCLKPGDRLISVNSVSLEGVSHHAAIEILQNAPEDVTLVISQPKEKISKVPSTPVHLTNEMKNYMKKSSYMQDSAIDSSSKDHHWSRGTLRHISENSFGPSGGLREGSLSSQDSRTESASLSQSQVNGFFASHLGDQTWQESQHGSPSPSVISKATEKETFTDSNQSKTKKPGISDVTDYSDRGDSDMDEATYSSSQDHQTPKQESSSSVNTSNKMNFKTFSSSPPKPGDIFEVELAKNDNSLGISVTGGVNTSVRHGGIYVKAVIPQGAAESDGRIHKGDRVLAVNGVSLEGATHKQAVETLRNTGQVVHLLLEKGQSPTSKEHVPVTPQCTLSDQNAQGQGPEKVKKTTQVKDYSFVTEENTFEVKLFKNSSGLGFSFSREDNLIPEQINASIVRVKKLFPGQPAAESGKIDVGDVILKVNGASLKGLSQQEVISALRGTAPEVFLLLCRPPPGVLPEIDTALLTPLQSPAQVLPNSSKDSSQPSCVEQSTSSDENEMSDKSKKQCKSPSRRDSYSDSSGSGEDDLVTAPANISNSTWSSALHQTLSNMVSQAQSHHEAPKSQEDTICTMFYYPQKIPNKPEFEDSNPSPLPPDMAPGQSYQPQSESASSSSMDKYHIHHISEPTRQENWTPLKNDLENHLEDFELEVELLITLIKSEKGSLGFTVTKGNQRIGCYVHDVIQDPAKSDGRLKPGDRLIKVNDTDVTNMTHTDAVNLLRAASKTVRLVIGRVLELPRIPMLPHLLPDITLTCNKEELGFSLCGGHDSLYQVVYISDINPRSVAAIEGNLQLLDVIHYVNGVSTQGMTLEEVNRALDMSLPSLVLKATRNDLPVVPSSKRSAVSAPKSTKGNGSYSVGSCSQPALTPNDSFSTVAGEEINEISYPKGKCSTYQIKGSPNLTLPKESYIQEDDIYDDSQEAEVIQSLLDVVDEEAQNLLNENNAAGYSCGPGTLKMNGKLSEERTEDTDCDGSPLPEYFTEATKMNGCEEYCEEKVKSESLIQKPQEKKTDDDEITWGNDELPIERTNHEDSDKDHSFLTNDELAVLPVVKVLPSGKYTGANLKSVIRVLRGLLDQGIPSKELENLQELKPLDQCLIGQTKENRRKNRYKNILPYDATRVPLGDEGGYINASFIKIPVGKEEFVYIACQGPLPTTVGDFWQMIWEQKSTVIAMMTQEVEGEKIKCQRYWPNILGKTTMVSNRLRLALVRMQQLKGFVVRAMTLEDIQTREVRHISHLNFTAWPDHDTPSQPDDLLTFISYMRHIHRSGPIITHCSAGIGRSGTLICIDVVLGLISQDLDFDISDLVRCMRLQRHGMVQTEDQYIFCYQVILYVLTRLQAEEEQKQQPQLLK
Sequence of human Protein Tyrosine Phosphatase Non-receptor Type 2 (PTPN2), PTPN2 (gene 5771) (P17706 whole entry, looked up): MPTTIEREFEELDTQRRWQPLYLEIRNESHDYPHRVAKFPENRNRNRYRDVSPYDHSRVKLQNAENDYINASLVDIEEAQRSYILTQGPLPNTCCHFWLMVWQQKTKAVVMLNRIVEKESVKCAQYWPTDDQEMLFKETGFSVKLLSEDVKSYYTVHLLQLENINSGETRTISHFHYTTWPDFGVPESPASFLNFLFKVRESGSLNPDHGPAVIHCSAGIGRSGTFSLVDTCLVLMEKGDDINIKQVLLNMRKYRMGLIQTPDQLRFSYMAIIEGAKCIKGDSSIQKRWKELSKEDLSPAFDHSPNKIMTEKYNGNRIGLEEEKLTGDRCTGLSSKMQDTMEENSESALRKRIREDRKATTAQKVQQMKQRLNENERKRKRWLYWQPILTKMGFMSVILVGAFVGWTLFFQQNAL

For `CCCN(CCOc1c(Cl)cc(Cl)cc1Cl)C(=O)n1ccnc1`, the AC50 in assay [1] is 10.8 µM (active).
Take `C#CCN1C(=O)COc2cc(F)c(N3C(=O)C4=C(CCCC4)C3=O)cc21`: the molecule was classed as inactive in [2].
As to `Oc1ccc(Cl)cc1Cc1ccccc1`, the result in assay [3] was inactive. Moreover, the AC50 in assay [1] is 3.4 µM (active) and 9.3 µM (active).
Consider `CCC(C)Nc1c([N+](=O)[O-])cc(C(C)(C)C)cc1[N+](=O)[O-]` (centres undefined), for which, in assay [3], the result was inactive.
On the same count and under the same terms, then `CNC(=O)/C=C(\C)OP(=O)(OC)OC`, with “inactive”.
On to `CC(C)(C)C(O)C(Oc1ccc(Cl)cc1)n1cncn1` (centres undefined), for which the outcome (in the assay with PPP2CA (gene 5515); in assay [4]; in assay [5]; in assay [6]; in assay [2]; in [7]) was inactive. The molecule was called inactive in [8].
In the case of `Cc1cc(C)nc(NC(=O)NS(=O)(=O)c2ccccc2C(=O)OC2COC2)n1`, the concentration at half-maximal activity (AC50) in [9] was 4.96 µM (active); in [7], 36.7 µM (active). Besides, the molecule was classed as inactive in assay [10].
`O=C(O)C(F)(F)C(F)(F)C(F)(F)C(F)(F)C(F)(F)C(F)(F)C(F)(F)F`: the half-maximal activity concentration (AC50) was 25 µM (active) with PPP2CA (gene 5515) and 0.493 µM (active) in assay [11]. For the same molecule, the molecule was classed as inactive in assay [12], in assay [13], in assay [4], in assay [5], in [6] and in [2]. Besides, the molecule was called inactive in [14] and in [10].
`Cc1[nH]c(=O)n(C(C)(C)C)c(=O)c1Cl`: the result in [12] was inactive.
As for `CCS(=O)(=O)c1cccnc1S(=O)(=O)NC(=O)Nc1nc(OC)cc(OC)n1`, the call in [4], in assay [15], in assay [10] and in assay [3] was inactive.
Consider `COC(=O)c1ccccc1S(=O)(=O)NC(=O)N(C)c1nc(C)nc(OC)n1`, for which the call in assay [11], in assay [6], in assay [2], in assay [9] and in assay [7] was inactive.
As for `O=[N+]([O-])c1c(Cl)c(Cl)c(Cl)c(Cl)c1Cl`, the call in assay [11] and in assay [15] was inactive.
For `CN1CSC(=S)N(C)C1`, the outcome in [2], in assay [9] and in assay [7] was inactive. Besides, the AC50 in assay [15] was 10.1 µM (active); in assay [10], 25 µM (active).
For the molecule `COC(=O)c1ccccc1S(=O)(=O)NC(=O)Nc1nc(C)nc(OC)n1`, the molecule was called inactive in [14].
